“And” between values parts separate entries of the source, which are not always exact repeats. Identical values can stand only once. Inconclusive results are not listed. The source made the active and inactive calls. Unless noted, the call rests on the fitted dose curve; in most records, active means well fitted curve in the direction sought with a large enough effect in the repeat runs; inconclusive means weak or mixed curves; inactive means no such curve, though single readings can be large; an effect the other way counts as inactive or inconclusive.
What was measured:
[1] = qHTS assay to identify aromatase inhibitors - cell viability counter screen (AID 743084);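 further: cells stimulated with testosterone during compound exposure; nearly all actives have a fitted effect of over 55% in size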; further: potency means the concentration at half of the fitted maximal effect
[2] = biological target: Aryl hydrocarbon receptor (Homo sapiens) (UniProt P35869); test: qHTS assay to identify small molecule that activate the aryl hydrocarbon receptor (AhR) signaling pathway (AID 743085); further: nearly all actives have a fitted effect of over 15% in size; further: potency means the concentration at half of the fitted maximal effect;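 on activation: HG2L7.5c1 human HepG2 liver cells with stably integrated DRE-driven firefly reporter; series mostly up to about 70 µM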
In short: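 AhR agonist activity is inferred from enhanced light output of a DRE-controlled firefly luciferase reporter in HepG2 cells, measured with ONE-Glo following 24 h treatment at 37C.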

[3] = qHTS assay to identify small molecule that activate the aryl hydrocarbon receptor (AhR) signaling pathway - cell viability counter screen (AID 743086); further: nearly all actives have a fitted effect of over 45% in size; further: potency means the concentration at half of the fitted maximal effect;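 on viability change, negative = cytotoxic: HepG2 liver cells carrying the AhR DRE luciferase reporter; series mostly up to about 70 µM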
In short: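 HepG2-AhR-luc (HG2L7.5c1) cells, 4000/well, were preincubated 5 h at 37C, exposed to compound in qHTS format for 24 hr at 37C, then given CellTiter-Fluor for 30 min; viability was read as fluorescence in the reporter wells.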

[4] = qHTS assay to identify small molecule antagonists of the peroxisome proliferator-activated receptor gamma (PPARg) signaling pathway - cell viability counter screen (AID 743194); further: nearly all actives have a fitted effect of over 55% in size
In short: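 PPARg-UAS-bla HEK293H cells were plated, rested 5 h at 37 C, then treated with compounds plus rosiglitazone (50 nM final) for 17 h at 37 C; viability was then read by CellTiter-Glo luminescence after 30 min at room temperature.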

[5] = qHTS assay for small molecule agonists of the antioxidant response element (ARE) signaling pathway - cell viability counter screen (AID 743203; calls by dose curve; further: nearly all actives have a fitted effect of over 55% in size; further: potency means the concentration at half of the fitted maximal effect)
In short: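 Cytotoxicity was tested in parallel with the ARE reporter screen. ARE-bla HepG2 cells were exposed to compounds for 16 hrs, and viability was taken from CellTiter-Glo luminescence.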

[6] = qHTS assay for small molecule activators of the heat shock response signaling pathway - cell viability counter screen (AID 743209); further: nearly all actives have a fitted effect of over 50% in size
In short: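 Cytotoxicity counter screen run in parallel with the HSE beta-lactamase reporter, using the same wells. HeLa HSE-bla cells received compound for 5 h at 37 C; ATP-based CellTiter-Glo luminescence was measured after 30 min at room temperature.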

[7] = biological target: Peroxisome proliferator-activated receptor delta (Homo sapiens) (UniProt Q03181); test: qHTS assay to identify small molecule agonists of the peroxisome proliferator-activated receptor delta (PPARd) signaling pathway (AID 743212; calls by dose curve)
In short: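 Cells expressing a UAS-driven beta-lactamase reporter (PPARd-bla HEK293H) were given test compounds after a 5 h settle and kept at 37 C. Reporter activity was then measured as FRET fluorescence using LiveBLAzer B/G substrate.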

[8] = qHTS assay to identify small molecule antagonists of the peroxisome proliferator-activated receptor delta (PPARd) signaling pathway - cell viability counter screen (AID 743213); further: nearly all actives have a fitted effect of over 50% in size
In short: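 PPARd-bla HEK293H cells (3000/well) got compound plus 300 nM L165041 agonist for 17 h at 37 C. Viability in the same wells came from CellTiter-Glo luminescence after 30 min at room temperature.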

[9] = biological target: Peroxisome proliferator-activated receptor delta (Homo sapiens) (UniProt Q03181); test: qHTS assay to identify small molecule antagonists of the peroxisome proliferator-activated receptor delta (PPARd) signaling pathway (AID 743215; active means well fitted inhibition curve with a large enough effect in the signal ratio in the repeat runs, not every such curve was filed as active; the % refers to the signal ratio;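 further: cells stimulated with agonist L165041 at 300 nM final during compound exposure; series mostly up to about 62 µM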)
In short: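 Cells: HEK293H with a UAS-driven beta-lactamase reporter responsive to PPARd. Compounds were co-added with L165041 (300 nM, final) and incubated 17 h at 37 C before a 2 h room-temperature FRET substrate step and fluorescence reading.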

[10] = biological target: Bile acid receptor (Homo sapiens) (UniProt Q96RI1); test: qHTS assay to identify small molecule antagonists of the farnesoid-X-receptor (FXR) signaling pathway (AID 743217; active means well fitted inhibition curve with a large enough effect in the signal ratio in the repeat runs, not every such curve was filed as active; the % refers to the signal ratio)
In short: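 Cells carrying a UAS-driven beta-lactamase reporter (GeneBLAzer FXR-UAS-bla HEK 293T) were plated and rested 5 h at 37 °C. Compounds in DMSO were added alongside chenodeoxycholic acid agonist at 50 uM final and left 16 h at 37 °C before FRET substrate readout.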

[11] = qHTS assay to identify small molecule agonists of the farnesoid-X-receptor (FXR) signaling pathway - cell viability counter screen (AID 743218); further: nearly all actives have a fitted effect of over 45% in size; further: potency means the concentration at half of the fitted maximal effect
In short: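 Cells were seeded, left 5 h at 37 C and 5% CO2, then dosed with compound in DMSO for 16 h. After the beta-lactamase FRET read, CellTiter-Glo was added and luminescence measured 30 min later.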

[12] = biological target: Bile acid receptor (Homo sapiens) (UniProt Q96RI1); test: qHTS assay to identify small molecule agonists of the farnesoid-X-receptor (FXR) signaling pathway (AID 743220; active means well fitted activation curve with a large enough effect in the signal ratio in the repeat runs, not every such curve was filed as active; the % refers to the signal ratio)
In short: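 FXR-UAS-bla HEK 293T cells carrying a UAS-driven beta-lactamase reporter were plated for 5 h at 37C/5% CO2, then exposed to DMSO-dissolved Tox21 10K compounds for 16 h at 37C. A LiveBLAzer B/G FRET substrate was loaded for 2 h at room temperature before fluorescence reading.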

[13] = qHTS assay to identify small molecule antagonists of the farnesoid-X-receptor (FXR) signaling pathway - cell viability counter screen (AID 743221; active means well fitted cell-killing curve with a large enough effect in the repeat runs, not every such curve was filed as active; further: nearly all actives have a fitted effect of over 50% in size; further: potency means the concentration at half of the fitted maximal effect)
In short: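 After a 5 h settling period, FXR-bla HEK 293T cells receive compound and chenodeoxycholic acid (50 uM final) and incubate 16 h at 37 C; CellTiter-Glo luminescence, read after 30 min at room temperature, reports cell viability.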

[14] = biological target: Vitamin D3 receptor (Homo sapiens) (UniProt P11473); test: qHTS assay to identify small molecule agonists of the vitamin D receptor (VDR) signaling pathway (AID 743222; calls by dose curve)
In short: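 Cells carrying a VDR-driven beta-lactamase reporter are seeded at 2,000 per well and rested 4 h. Compounds in DMSO are added for 16 h at 37C, and FRET substrate fluorescence is measured after 2 h at room temperature.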

[15] = biological target: Peroxisome proliferator-activated receptor gamma (Homo sapiens) (UniProt P37231); test: qHTS assay to identify small molecule agonists of the peroxisome proliferator-activated receptor gamma (PPARg) signaling pathway (AID 743094; active means well fitted activation curve with a large enough effect in the signal ratio in the repeat runs, not every such curve was filed as active; the % refers to the signal ratio)
In short: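 Cells from the PPARg UAS-bla HEK293H line are plated and incubated 5 h at 37C. Compounds in DMSO are pinned in and left 17 h at 37C. LiveBLAzer B/G substrate is then added for 1 h at room temperature before fluorescence is measured.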

[16] = biological target: Peroxisome proliferator-activated receptor gamma (Homo sapiens) (UniProt P37231); test: qHTS assay to identify small molecule antagonists of the peroxisome proliferator-activated receptor gamma (PPARg) signaling pathway (AID 743191; calls by dose curve; further: series mostly up to about 63 µM; nearly all actives have a fitted effect of over 30% in size)
In short: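 GeneBLAzer PPARg UAS-bla HEK293H cells carrying a UAS-driven beta-lactamase reporter were plated at 3000 cells/well, preincubated 5 h at 37C, then given compound for 17 h at 37C; LiveBLAzer B/G FRET substrate was read after 1 h at room temperature.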

[17] = qHTS assay to identify small molecule agonists of the peroxisome proliferator-activated receptor delta (PPARd) signaling pathway - cell viability counter screen (AID 743211); further: nearly all actives have a fitted effect of over 55% in size; further: potency means the concentration at half of the fitted maximal effect
In short: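 qHTS cell viability: PPARd-bla HEK293H; 17 h cpd, 37C; CellTiter-Glo, luminescence at 30 min RT.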

[18] = biological target: Vitamin D3 receptor (Homo sapiens) (UniProt P11473); test: qHTS assay to identify small molecule antagonists of the vitamin D receptor (VDR) signaling pathway (AID 743223; active means well fitted inhibition curve with a large enough effect in the signal ratio in the repeat runs, not every such curve was filed as active; the % refers to the signal ratio)
In short: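 Reporter line VDR-bla; stimulus 1alpha,25-(OH)2 vitamin D3, 3 nM final; compound co-addition, 16 h 37C/5% CO2; LiveBLAzer B/G substrate 2 h RT; fluorescence intensity.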

[19] = qHTS assay for small molecule activators of the heat shock response signaling pathway (AID 743210; active means well fitted activation curve with a large enough effect in the signal ratio in the repeat runs, with a control signal flat, not every such curve was filed as active; the % refers to the signal ratio;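 further: HeLa cells with beta-lactamase reporter driven by heat shock elements; series mostly up to about 63 µM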)
In short: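 Activation of heat shock element-controlled beta-lactamase expression is measured in HeLa cells by LiveBLAzer FRET fluorescence, with compound exposure lasting 5 h at 37 C and substrate loading 2.5 h at room temperature.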

[20] = qHTS assay for small molecule agonists of the antioxidant response element (ARE) signaling pathway (AID 743202; active means well fitted activation curve with a large enough effect in the signal ratio in the repeat runs, not every such curve was filed as active; the % refers to the signal ratio)
In short: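 Steps: seed ARE-bla HepG2 cells (2,000/well); incubate 5 h at 37 C; add compounds by pin tool; incubate 16 h at 37 C; add FRET substrate; read fluorescence after 2 h at RT.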
On the % scale 0 is the no-effect control and ±100 the full control effect.

Chain of Peroxisome proliferator-activated receptor gamma (Homo sapiens) (P37231 whole entry, looked up): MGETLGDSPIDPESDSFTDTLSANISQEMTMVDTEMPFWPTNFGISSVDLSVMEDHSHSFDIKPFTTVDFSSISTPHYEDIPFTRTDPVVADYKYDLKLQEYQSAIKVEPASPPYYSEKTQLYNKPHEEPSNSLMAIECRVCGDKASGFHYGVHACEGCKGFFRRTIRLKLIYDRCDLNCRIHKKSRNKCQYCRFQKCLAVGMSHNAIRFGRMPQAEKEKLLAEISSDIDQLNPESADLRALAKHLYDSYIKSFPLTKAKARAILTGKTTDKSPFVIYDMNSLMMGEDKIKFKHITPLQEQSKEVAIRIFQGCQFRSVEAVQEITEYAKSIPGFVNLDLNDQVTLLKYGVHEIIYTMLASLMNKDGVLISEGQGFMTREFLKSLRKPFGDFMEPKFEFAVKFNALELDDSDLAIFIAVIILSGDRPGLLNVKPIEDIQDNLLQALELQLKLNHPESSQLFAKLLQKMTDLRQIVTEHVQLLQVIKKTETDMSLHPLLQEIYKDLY
Chain of Peroxisome proliferator-activated receptor delta (Homo sapiens) (Q03181 whole entry, looked up): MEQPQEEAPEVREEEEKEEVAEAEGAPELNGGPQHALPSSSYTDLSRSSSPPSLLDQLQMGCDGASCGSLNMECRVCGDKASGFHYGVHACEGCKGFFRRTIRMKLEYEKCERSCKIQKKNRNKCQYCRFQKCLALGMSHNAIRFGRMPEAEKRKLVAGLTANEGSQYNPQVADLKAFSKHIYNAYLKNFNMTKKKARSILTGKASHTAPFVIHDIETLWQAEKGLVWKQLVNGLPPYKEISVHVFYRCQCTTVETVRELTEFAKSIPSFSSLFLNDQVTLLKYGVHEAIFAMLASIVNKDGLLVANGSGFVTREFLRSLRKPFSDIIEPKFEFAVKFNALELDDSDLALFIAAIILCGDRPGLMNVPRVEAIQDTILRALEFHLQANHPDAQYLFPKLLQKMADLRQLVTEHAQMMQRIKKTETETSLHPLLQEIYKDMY
Chain of Bile acid receptor (Homo sapiens) (Q96RI1 whole entry, looked up): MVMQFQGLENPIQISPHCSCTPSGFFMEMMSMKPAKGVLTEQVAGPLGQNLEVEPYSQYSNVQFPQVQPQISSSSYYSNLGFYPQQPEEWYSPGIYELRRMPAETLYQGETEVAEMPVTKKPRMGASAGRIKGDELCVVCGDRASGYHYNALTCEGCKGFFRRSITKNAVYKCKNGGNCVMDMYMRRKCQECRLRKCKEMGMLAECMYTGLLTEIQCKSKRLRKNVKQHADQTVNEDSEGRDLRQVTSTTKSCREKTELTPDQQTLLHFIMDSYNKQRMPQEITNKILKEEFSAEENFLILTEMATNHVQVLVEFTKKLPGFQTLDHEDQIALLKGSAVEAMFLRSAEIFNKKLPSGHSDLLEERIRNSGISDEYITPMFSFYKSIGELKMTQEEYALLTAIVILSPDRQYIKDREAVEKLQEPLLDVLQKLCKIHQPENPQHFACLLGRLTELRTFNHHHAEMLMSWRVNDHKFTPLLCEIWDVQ
Chain of Aryl hydrocarbon receptor (Homo sapiens) (P35869 whole entry, looked up): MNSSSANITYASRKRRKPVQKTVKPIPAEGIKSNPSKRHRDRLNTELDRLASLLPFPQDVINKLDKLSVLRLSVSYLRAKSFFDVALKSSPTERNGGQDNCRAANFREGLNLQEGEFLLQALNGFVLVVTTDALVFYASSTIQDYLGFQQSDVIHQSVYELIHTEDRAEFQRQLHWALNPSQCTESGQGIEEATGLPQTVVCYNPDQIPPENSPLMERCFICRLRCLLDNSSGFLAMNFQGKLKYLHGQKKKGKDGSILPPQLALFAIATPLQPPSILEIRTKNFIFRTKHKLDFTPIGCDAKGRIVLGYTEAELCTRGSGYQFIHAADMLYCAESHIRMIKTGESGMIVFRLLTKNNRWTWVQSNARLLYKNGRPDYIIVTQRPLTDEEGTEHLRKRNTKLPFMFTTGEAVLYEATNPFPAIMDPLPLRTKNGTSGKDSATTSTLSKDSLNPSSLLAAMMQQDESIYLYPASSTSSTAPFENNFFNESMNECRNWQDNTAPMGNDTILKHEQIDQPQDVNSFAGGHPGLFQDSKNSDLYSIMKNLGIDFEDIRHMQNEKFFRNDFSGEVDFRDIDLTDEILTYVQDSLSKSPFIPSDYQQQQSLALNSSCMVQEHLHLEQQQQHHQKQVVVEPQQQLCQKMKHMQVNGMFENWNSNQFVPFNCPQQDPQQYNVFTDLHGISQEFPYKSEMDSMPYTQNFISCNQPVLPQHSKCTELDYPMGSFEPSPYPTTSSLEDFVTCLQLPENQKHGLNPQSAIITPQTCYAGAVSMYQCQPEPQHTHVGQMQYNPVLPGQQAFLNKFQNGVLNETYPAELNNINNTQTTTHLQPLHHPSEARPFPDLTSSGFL
Chain of Vitamin D3 receptor (Homo sapiens) (P11473 whole entry, looked up): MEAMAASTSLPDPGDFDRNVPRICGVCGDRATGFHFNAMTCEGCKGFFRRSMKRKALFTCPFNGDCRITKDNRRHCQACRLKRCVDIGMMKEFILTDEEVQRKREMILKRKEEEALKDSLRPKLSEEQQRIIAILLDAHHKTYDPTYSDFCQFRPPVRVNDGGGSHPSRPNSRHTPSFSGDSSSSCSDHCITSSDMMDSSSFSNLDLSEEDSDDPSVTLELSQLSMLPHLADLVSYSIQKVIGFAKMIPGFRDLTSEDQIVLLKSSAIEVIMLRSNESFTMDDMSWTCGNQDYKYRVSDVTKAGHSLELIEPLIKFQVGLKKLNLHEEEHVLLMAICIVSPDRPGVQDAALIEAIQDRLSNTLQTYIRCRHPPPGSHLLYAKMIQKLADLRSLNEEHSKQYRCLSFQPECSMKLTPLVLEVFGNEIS

CC(C)CNCC(C)C
inactive: Potency [1] | Potency [2] | Potency [3] | outcome [4] | Potency [5] | outcome [6] | outcome [7] | Potency [8] | Potency [9] | outcome [10] | Potency [11] | outcome [12] | Potency [13] | outcome [14]

CC(=O)CC(C)C
inactive: Potency [1] | Potency [3] | outcome [15] | Potency [16] | outcome [4] | Potency [5] | outcome [6] | Potency [17] | outcome [7] | Potency [8] | Potency [9] | outcome [10] | Potency [11] | Potency [13] | outcome [14] | outcome [18]

O=[N+]([O-])c1ccc(F)cc1F
inactive: Potency [1] | Potency [2] | Potency [3] | outcome [4] | Potency [5] | outcome [19] | outcome [7] | Potency [9] | Potency [11] | Potency [13] | outcome [14] | outcome [18]

CCc1nccnc1CC
inactive: Potency [1] | Potency [2] | Potency [3] | outcome [4] | Potency [5] | outcome [19] | Potency [17] | outcome [7] | Potency [8] | Potency [9] | Potency [11] | Potency [13] | outcome [14] | outcome [18]

CCCCCCCCCCCCCC=O
inactive: activity change, negative = cytotoxicity [1] -6.33% [at 8.47 µM] | viability change, negative = cytotoxic [3] 3.67% [at 8.47 µM] | activation [15] -7.22% [at 7.08 µM] | activity change, negative = cytotoxicity [4] 14.4% [at 5.95 µM] | activation [20] -7.51% [at 8.36 µM] | viability change, negative = cytotoxic [5] 1.02% [at 8.36 µM] | activity change, negative = cytotoxicity [6] -3.36% [at 5.95 µM] | activation [19] -0.951% [at 5.95 µM] | activity change, negative = cytotoxicity [17] 7.31% [at 5.95 µM] | activation [7] 0.125% [at 5.95 µM] | ratio activity, negative = inhibition [9] -0.712% [at 6.26 µM] | viability change, negative = cytotoxic [11] 0% [at 5.95 µM] | activity change, negative = cytotoxicity [13] -2.35% [at 5.95 µM]

O=C[C@H](O)[C@@H](O)[C@H](O)[C@H](O)CO
inactive: Potency [1] | Potency [2] | Potency [3] | outcome [4] | Potency [5] | outcome [19] | Potency [17] | Potency [11] | Potency [13]

C/C=C(\C)C#N
inactive: Potency [1] | Potency [2] | Potency [3] | Potency [5] | outcome [6] | outcome [19] | Potency [17] | outcome [7] | Potency [8] | Potency [11] | Potency [13] | outcome [14] | outcome [18]

O=C(O)COc1nn(Cc2ccccc2)c2ccccc12
inactive: Potency [1] | Potency [2] | Potency [3] | outcome [4] | Potency [5] | outcome [6] | outcome [19] | Potency [17] | Potency [8] | Potency [11] | Potency [13]

CN(C)CCCN1c2ccccc2CCc2ccc(Cl)cc21
active: Potency [1] 48.6 µM | Potency [3] 27.3 µM | Potency [5] 43.3 µM | Potency [17] 38.9 µM and 29.8 µM | Potency [11] 24.5 µM | Potency [13] 49 µM
inactive: Potency [2] | outcome [6] | outcome [19] | outcome [14]

C=C1CC[C@H]2C[C@@H]1C2(C)C
inactive: Potency [1] | Potency [3] | outcome [15] | outcome [4] | Potency [20] | Potency [5] | outcome [19] | outcome [7] | Potency [8] | Potency [11] | Potency [13] | outcome [14] | outcome [18]

ClC(Cl)(Br)Br
inactive: Potency [1] | Potency [2] | Potency [3] | outcome [4] | Potency [5] | outcome [6] | outcome [19] | Potency [17] | Potency [8] | Potency [9] | Potency [11] | Potency [13] | outcome [14] | outcome [18]

CCOC(=O)c1c(C)n(C)c2ccc(O)cc12
active: Potency [2] 1.68 µM
inactive: Potency [1] | Potency [3] | outcome [4] | Potency [5] | outcome [6] | outcome [19] | Potency [17] | outcome [10] | Potency [11] | outcome [12] | Potency [13] | outcome [14] | outcome [18]

CCOC(=O)[C@H](CCc1ccccc1)N[C@@H](C)C(=O)N1[C@H](C(=O)O)C[C@@H]2CCC[C@@H]21
inactive: Potency [1] | Potency [3] | outcome [15] | Potency [16] | outcome [4] | Potency [20] | Potency [5] | outcome [6] | outcome [19] | Potency [17] | outcome [7] | Potency [8] | Potency [11] | Potency [13] | outcome [14] | outcome [18]

C[N+](C)(C)CCCCCC[N+](C)(C)C
inactive: Potency [1] | Potency [2] | Potency [3] | outcome [4] | Potency [5] | outcome [19] | outcome [7] | Potency [8] | Potency [9] | outcome [10] | Potency [11] | outcome [12] | Potency [13]

CC(C)NCC(O)c1ccc(NS(C)(=O)=O)cc1 (stereo not drawn)
inactive: Potency [3] | outcome [4] | Potency [20] | Potency [5] | outcome [6] | outcome [19] | outcome [7] | Potency [8] | Potency [9] | Potency [11] | Potency [13] | outcome [14] | outcome [18]

CC/C=C\CC/C=C/C(OCC)OCC
inactive: Potency [3] | outcome [4] | Potency [5] | outcome [6] | Potency [17] | Potency [8] | Potency [11] | Potency [13]

COc1ccc2c(c1)CCCC2=O
inactive: Potency [16] | outcome [4] | Potency [5] | outcome [19] | Potency [17] | Potency [8] | outcome [10] | Potency [11] | Potency [13] | outcome [14] | outcome [18]

Cc1cccc(C)c1NC(=O)C(C)N (stereo not drawn)
inactive: Potency [1] | Potency [3] | Potency [5] | outcome [6] | outcome [19] | Potency [17] | outcome [7] | Potency [9] | Potency [13] | outcome [14] | outcome [18]

Cc1sccc1Br
inactive: Potency [16] | outcome [4] | Potency [20] | Potency [5] | outcome [6] | outcome [19] | Potency [17] | Potency [8] | outcome [10] | outcome [12] | Potency [13] | outcome [14] | outcome [18]
